SARS PLpro yeast: SARS-CoV PLP inhibition in yeast; Potency, µM (highest dose often 32.9 µM), for the others: at the highest dose activity, positive = growth rescue, actives largely listed as activators; AID 485353; 330,000 compounds, 0.19% hits; S. cerevisiae expressing SARS-CoV PLpro, growth rescue; calls by dose curve; note: potency is the fitted concentration of half-maximal effect; 0% is about no effect; nearly all actives have a fitted effect of over 55% in size
Pf growth 96h: inhibits malaria parasite growth, 96 h; 320,000 compounds, 6.9% hits; P. falciparum luciferase reporter growth, 96 h; Potency, µM (doses to about 28.7 µM), for the others: at the top dose activity change, negative = inhibition, hits mostly inhibitors; AID 504834; note: potency is the fitted concentration of half-maximal effect; % is set by controls: 0 for no effect and ±100 for the full control effect
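Readout is luminescence from an integrated firefly luciferase in P. falciparum. Red cells, 2% hematocrit and 0.05% parasitemia final, were cultured with compound through two parasite generations (96 hours) at 37 C, 5% CO2.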
AMA1-RON2 inh: inhibitors of Plasmodium falciparum AMA1-RON2 interaction; Potency, µM (top dose mostly 58.2 µM), inactives show top-dose activity change, negative = inhibition, actives largely listed as inhibitors; AlphaScreen AMA1-biotinylated RON2 peptide binding; 360,000 compounds, 0.2% hits;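 note: potency is the fitted concentration of half-maximal effect; 0% = vehicle wells and -100% = peptide control; nearly all actives have a fitted effect of over 45% in size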
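AMA1 (3D7) with his tag at 25 nM final met compounds first, then biotinylated RON2 peptide at 25 nM; detection used donor plus acceptor beads, 10 µg/mL apiece, read by AlphaScreen after 30 min at room temperature.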
Pf growth 48h: P. falciparum growth inhibition at 48 hours (one generation). Potency, µM (series often up to 28.7 µM), without a hit: at the highest dose activity change, negative = inhibition, actives largely listed as inhibitors. AID 504832. 310,000 compounds, 5.9% hits. P. falciparum luciferase growth in erythrocytes, 48 h; note: potency is the fitted concentration of half-maximal effect; % is set by controls: 0 for no effect and ±100 for the full control effect
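Here the parasites carry a stable luciferase gene and grow inside erythrocytes in Albumax-based RPMI medium with compound for one erythrocytic cycle. Activity is scored as loss of luminescent signal.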
CHX counter: affects cycloheximide protein synthesis inhibition readout, counter-screen; cell reporter, cycloheximide protein synthesis inhibition counterscreen; max response, %; 300,000 compounds, 12% hits; AID 2314; in the data active = max response mostly above about 13%, no sharp cut-off; inactive = mostly below about 14%; note: read at 38.3 µM for the half of the compounds with a filed dose; 0% is about no effect
Shiga inhibitor: blocks Shiga toxin action in Vero cells; Vero cells, Shiga toxin protein synthesis inhibition reporter; inhibition, % at 38.7 µM; 290,000 compounds, 9.2% hits; in the data active = inhibition mostly above about 28%, no sharp cut-off; inactive = mostly below about 43%; note: 0% is about no effect
* marks the source's active call; other numbers are inactive results. Shown are actives, neighbours in structure and some others; about 19% of the full set was active somewhere. Unless noted, calls come from the whole dose curve; as a rule, active = well fitted curve in the direction sought with a large enough effect; inconclusive = small, poorly fitted or top-dose-only effect, or another doubt; inactive = no such curve, though single readings can be large; an effect the other way counts as inactive or inconclusive.

For O=C(c1c(F)cccc1F)N1CCCC(c2nc(-c3ccc(F)cc3)no2)C1 (stereo not given) the results were SARS PLpro yeast 3.3%, Pf growth 96h 141.6%, AMA1-RON2 inh 0.3%, Pf growth 48h 38.0% and CHX counter 24.0*.
`CC(C)S(=O)(=O)N1CCCC(C(=O)c2cccc(Cl)c2)C1` (stereo not given) gave SARS PLpro yeast -1.8%, Pf growth 96h inconclusive, AMA1-RON2 inh -8.7%, Pf growth 48h -4.0%, CHX counter -1.9 and Shiga inhibitor -8.6.
COc1ccccc1OCCn1c(=S)[nH]c2ccccc21 was read as SARS PLpro yeast 9.1%, Pf growth 96h -13.6%, AMA1-RON2 inh 24.4%, Pf growth 48h -3.4%, CHX counter -2.9 and Shiga inhibitor -8.5.
For O=c1c2cc(NC(=S)NC3CCCC3)ccc2nc2n1CCCCC2 the results were SARS PLpro yeast -8.1%, Pf growth 96h inconclusive, AMA1-RON2 inh -4.6%, Pf growth 48h -9.6%, CHX counter 29.9* and Shiga inhibitor 37.7.
`COc1c2ccccc2c(OC)c2ccccc12` gave SARS PLpro yeast -2.9%, Pf growth 96h 14.7µM*, AMA1-RON2 inh -3.6%, Pf growth 48h 2.9%, CHX counter 8.1 and Shiga inhibitor 22.2.
Cc1ccc(N(CC(=O)NCC2CCCO2)C(=O)CCC(=O)Nc2nccs2)cc1C (stereo not given) was read as SARS PLpro yeast 0.2%, Pf growth 96h inconclusive, AMA1-RON2 inh -10.3%, Pf growth 48h 4.7%, CHX counter -0.8 and Shiga inhibitor -5.0.
`Cc1c(C(=O)NCc2ccc3c(c2)OCO3)cccc1[N+](=O)[O-]` gave SARS PLpro yeast -11.3%, Pf growth 96h 290.0%, AMA1-RON2 inh -15.4%, Pf growth 48h 19.1%, CHX counter -0.9 and Shiga inhibitor -2.7.
`Cc1ccc(S(=O)(=O)N2CCCN(C(C)c3nc4ccccc4c(=O)[nH]3)CC2)cc1` (stereo not given) gave SARS PLpro yeast 3.8%, Pf growth 96h 13.1µM*, AMA1-RON2 inh 10.4% and Pf growth 48h inconclusive.
Screening CN(C(=O)CN1CCN(c2cnn(-c3ccccc3)c(=O)c2Cl)CC1)C1CCS(=O)(=O)C1 (stereo not given) returned SARS PLpro yeast -13.7%, Pf growth 96h inconclusive, AMA1-RON2 inh 2.9% and Pf growth 48h inconclusive.
CCC(C)NC(=O)CSc1nc2ccsc2c(=O)n1NC(=O)c1ccccc1 (stereo not given) was read as SARS PLpro yeast 0.0%, Pf growth 96h 8.28µM*, AMA1-RON2 inh 87.4%, CHX counter 27.7 and Shiga inhibitor 32.9.
O=C(CN1C(=O)NC2(CCCCCCC2)C1=O)Nc1cccc(Br)c1 was read as SARS PLpro yeast -1.9% and AMA1-RON2 inh 1.7%.
Cc1cc(C)c2c(N)c(C(=O)NC3CCCC3)sc2n1 was read as SARS PLpro yeast -4.5%, Pf growth 96h 5.8%, AMA1-RON2 inh 16.1%, Pf growth 48h 14.8%, CHX counter 20.1* and Shiga inhibitor 70.3*.
`CCOc1ccc2nc(N3CCCC(C(=O)NCCCN4CC(C)CC(C)C4)C3)sc2c1` (stereo not given) gave SARS PLpro yeast 0.0%, Pf growth 96h inconclusive, AMA1-RON2 inh -1.0%, Pf growth 48h inconclusive, CHX counter 31.7* and Shiga inhibitor 23.1.
O=[N+]([O-])c1ccc2nc(SCc3ccccc3Cl)sc2c1 was read as SARS PLpro yeast 0.4%, Pf growth 96h 12.1%, AMA1-RON2 inh -15.8%, Pf growth 48h 58.0%, CHX counter 2.3 and Shiga inhibitor 23.4.
For CCN1C(=O)[C@@H]2[C@@H](c3ccc(-c4ccccc4)cc3)N3CCC[C@@]3(C(=O)OC)[C@@H]2C1=O the results were SARS PLpro yeast 3.9% and AMA1-RON2 inh -7.2%.
O=C(NCc1ccccc1)c1cnsn1 was read as SARS PLpro yeast 0.2%, Pf growth 96h 1.31µM*, AMA1-RON2 inh 38.5%, Pf growth 48h -15.0%, CHX counter 5.5 and Shiga inhibitor -8.2.
`Cc1ccccc1N1CCN(C(=O)CCN2C(=O)c3ccccc3C2=O)CC1` gave SARS PLpro yeast 1.7%, Pf growth 96h 74.6%, AMA1-RON2 inh -4.7%, Pf growth 48h 6.1%, CHX counter 22.6* and Shiga inhibitor 49.1*.
`NS(=O)(=O)c1cccc(NS(=O)(=O)c2ccc(/C=C/C(=O)O)cc2)c1` gave SARS PLpro yeast 3.3%, Pf growth 96h 25.1%, AMA1-RON2 inh -5.6%, Pf growth 48h 2.4%, CHX counter 1.6 and Shiga inhibitor -11.8.
Screening CC(C)(C)NC[C@H](O)c1cc(O)cc(O)c1 returned Pf growth 96h -18.9% and Pf growth 48h 2.1%.

Compound activity (PubChem BioAssay)
